# Calls of active or inactive are those of the source.
# Tests used:
# [1] = binders of probe aFSTL3 on microarray, primary screen, stem cell growth factor project, biochemical, small-molecule microarray, fluorescence 635/667 (AID 1064); details: higher = more signal;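 also: measures binding of the biotinylated anti-FSTL3 antibody to printed compounds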
# [2] = binders from COS7 lysate, DM2A8 probe, primary screen, torsin A project, cell lysate, small-molecule microarray, fluorescence 635/667 (AID 1065); details: higher = more signal, COS7 lysate expressing mutant human TOR1A
# [3] = binders of probe aFGF2 on microarray, primary screen, stem cell growth factor project, biochemical, small-molecule microarray, fluorescence 635/667 (AID 1067); details: higher = more signal;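 also: measures binding of biotinylated aFGF2 protein to printed compounds on slides; z-score merges feature fluorescence and signal-to-noise across triplicate slides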
# [4] = binders of probe aFGF10 on microarray, primary screen, stem cell growth factor project, biochemical, small-molecule microarray, fluorescence 635/667 (AID 1071); details: higher = more signal;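 also: score merges 667 nm spot intensity and signal to noise from triplicate slides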
# [5] = target: Neurogenic locus notch homolog protein 2 (Homo sapiens) (UniProt Q04721); assay: Notch2 binders on small-molecule microarrays, primary screen, biochemical, small-molecule microarray, 635 nm fluorescence, stem cell growth factors (AID 1073); details: Notch2 binding, higher = more signal
# Chain of Neurogenic locus notch homolog protein 2 (Homo sapiens) (Q04721 whole entry, looked up, canonical isoform): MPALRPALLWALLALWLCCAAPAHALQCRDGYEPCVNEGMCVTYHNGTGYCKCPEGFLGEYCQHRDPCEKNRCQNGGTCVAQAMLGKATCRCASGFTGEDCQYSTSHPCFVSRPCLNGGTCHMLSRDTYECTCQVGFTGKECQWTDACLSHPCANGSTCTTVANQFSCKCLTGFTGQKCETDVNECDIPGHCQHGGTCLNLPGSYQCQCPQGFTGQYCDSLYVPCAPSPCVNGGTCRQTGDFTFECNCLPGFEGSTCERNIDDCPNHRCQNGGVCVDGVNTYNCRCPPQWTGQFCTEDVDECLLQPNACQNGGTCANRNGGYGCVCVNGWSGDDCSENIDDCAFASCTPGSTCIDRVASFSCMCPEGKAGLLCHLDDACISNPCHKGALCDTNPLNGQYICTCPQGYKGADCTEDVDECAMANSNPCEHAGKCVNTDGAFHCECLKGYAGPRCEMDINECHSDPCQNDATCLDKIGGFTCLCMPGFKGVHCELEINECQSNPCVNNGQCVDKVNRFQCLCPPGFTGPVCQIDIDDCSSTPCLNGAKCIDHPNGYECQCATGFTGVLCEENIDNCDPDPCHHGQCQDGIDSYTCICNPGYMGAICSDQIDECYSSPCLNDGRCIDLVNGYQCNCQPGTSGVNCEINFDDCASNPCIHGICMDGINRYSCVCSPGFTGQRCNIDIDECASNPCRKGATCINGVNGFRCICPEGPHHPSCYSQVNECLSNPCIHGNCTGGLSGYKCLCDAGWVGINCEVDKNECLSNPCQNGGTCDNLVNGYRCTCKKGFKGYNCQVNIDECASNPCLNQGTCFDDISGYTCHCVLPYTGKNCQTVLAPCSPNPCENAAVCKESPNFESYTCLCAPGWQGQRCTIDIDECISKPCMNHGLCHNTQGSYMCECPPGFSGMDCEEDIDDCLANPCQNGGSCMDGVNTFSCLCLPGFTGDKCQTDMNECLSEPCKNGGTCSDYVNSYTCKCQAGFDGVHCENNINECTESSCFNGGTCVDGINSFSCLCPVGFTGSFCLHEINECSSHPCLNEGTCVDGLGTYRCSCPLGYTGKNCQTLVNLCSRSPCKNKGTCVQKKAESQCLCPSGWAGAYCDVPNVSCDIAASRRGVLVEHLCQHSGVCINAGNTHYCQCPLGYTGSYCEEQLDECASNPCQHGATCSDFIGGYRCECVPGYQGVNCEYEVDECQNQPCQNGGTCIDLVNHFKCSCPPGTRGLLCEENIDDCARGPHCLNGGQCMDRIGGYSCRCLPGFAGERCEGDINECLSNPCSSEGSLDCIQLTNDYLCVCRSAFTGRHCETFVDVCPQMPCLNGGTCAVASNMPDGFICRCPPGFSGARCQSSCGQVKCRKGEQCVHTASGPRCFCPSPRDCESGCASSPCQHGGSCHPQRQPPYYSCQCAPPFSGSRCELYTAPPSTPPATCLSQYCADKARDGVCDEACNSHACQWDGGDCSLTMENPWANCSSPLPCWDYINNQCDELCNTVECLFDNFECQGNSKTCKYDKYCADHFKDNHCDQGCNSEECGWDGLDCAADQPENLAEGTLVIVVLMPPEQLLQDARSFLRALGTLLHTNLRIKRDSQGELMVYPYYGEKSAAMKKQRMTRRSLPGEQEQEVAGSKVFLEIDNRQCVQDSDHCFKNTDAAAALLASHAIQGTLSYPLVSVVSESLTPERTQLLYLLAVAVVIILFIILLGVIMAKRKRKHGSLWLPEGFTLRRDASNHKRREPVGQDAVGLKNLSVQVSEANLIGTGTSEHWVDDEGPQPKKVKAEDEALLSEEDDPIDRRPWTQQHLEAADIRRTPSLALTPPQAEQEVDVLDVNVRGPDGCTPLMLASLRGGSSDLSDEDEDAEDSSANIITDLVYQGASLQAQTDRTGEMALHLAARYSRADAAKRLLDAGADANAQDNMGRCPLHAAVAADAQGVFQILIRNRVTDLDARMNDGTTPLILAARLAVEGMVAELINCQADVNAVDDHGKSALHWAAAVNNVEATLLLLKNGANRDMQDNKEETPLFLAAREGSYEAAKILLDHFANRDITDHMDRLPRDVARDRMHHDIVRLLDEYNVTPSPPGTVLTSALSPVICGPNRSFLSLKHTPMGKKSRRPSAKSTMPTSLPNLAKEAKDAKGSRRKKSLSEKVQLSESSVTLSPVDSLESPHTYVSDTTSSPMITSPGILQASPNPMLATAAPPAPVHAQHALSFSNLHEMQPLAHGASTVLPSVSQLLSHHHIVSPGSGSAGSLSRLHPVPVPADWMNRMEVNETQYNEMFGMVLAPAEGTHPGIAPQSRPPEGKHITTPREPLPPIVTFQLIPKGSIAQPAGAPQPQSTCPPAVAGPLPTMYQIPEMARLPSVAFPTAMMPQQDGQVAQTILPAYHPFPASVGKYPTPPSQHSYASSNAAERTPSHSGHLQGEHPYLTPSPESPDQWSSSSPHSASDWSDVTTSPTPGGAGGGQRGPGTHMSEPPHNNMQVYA
# [6] = target: Pro-neuregulin-1, membrane-bound isoform (Homo sapiens) (UniProt Q02297); assay: NRG1 binders on small-molecule microarrays, primary screen, psychiatric disease protein project, biochemical, small-molecule microarray, fluorescence 635/667 (AID 1075); details: NRG1 binding, 635 nm fluorescence, higher = more signal;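 also: score combines 667 nm spot fluorescence with signal to noise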
# Chain of Pro-neuregulin-1, membrane-bound isoform (Homo sapiens) (Q02297 whole entry, looked up, the tested form may be a part, canonical isoform): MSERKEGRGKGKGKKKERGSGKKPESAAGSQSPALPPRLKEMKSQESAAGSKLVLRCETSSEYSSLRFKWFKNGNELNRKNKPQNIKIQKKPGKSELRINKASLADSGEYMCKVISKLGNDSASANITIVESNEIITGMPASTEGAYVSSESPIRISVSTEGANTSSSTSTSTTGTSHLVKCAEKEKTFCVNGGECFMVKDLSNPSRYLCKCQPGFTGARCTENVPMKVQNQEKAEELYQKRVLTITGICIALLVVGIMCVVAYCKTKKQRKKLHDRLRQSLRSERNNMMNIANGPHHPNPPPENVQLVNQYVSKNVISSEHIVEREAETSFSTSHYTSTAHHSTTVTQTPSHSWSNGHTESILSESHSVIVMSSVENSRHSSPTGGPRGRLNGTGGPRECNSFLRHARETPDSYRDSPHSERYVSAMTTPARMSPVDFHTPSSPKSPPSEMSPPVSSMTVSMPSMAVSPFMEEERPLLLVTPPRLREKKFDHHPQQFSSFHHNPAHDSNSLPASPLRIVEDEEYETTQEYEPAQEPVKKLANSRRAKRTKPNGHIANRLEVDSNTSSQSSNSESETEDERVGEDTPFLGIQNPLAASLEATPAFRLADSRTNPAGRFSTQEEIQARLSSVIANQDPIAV
# [7] = system: Neuregulin-1 EGF-like domain; assay: binders of neuregulin-1 EGF-like domain, primary screen, biochemical, small-molecule microarray, 635 nm fluorescence (AID 1081); details: small-molecule microarray binding, higher = more signal;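 also: binding of the protein to compounds printed on small-molecule microarray slides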
# [8] = FRG1 promoter luciferase signal modulators, primary screen, FRG1 inhibition for FSHD, cell-based, C2C12 myotubes, firefly/Renilla luciferase, luminescence (AID 1084); details: higher = more signal, called active from +8 up or from −8 down
# [9] = binders of probe aFST on microarray, primary screen, stem cell growth factor project, biochemical, small-molecule microarray, fluorescence 635/667 (AID 1086); details: higher = more signal;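 also: score merges 667 nm fluorescence with signal-to-noise of each printed compound spot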
# [10] = binders of probe aHhip on microarray, primary screen, stem cell growth factor project, biochemical, small-molecule microarray, fluorescence 635/667 (AID 1087); details: higher = more signal;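 also: score merges spot fluorescence at 667nm with spot signal to noise ratio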
# [11] = system: PRMT1 (protein arginine N-methyltransferase 1); assay: PRMT1 binders on small-molecule microarrays, primary screen, biochemical, small-molecule microarray, 635 nm fluorescence (AID 1088); details: small-molecule microarray binding, higher = more signal;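 also: binding of Prmt1 protein to compounds spotted on small-molecule microarray slides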
# [12] = yeast growth modulation, basal conditions, primary screen, YJM789 clinical isolate, OD600, 24 h (AID 1089);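 also: growth of clinical yeast isolate S. cerevisiae YJM 789 seeded 1000 cells per well; test concentration not given here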; details: S. cerevisiae YJM789 growth, higher = more signal, called active from +8 up or from −8 down
# [13] = fission yeast growth modulation, primary screen, strain 972, OD600, 24 h, no modulator (AID 1090);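 also: basal condition with compound alone and no growth modifier present; test concentration not given here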; details: S. pombe 972 growth, higher = more signal, called active from +8 up or from −8 down
# [14] = S. cerevisiae growth modulation with rapamycin, primary screen, strain BY4716, OD600, 96 h (AID 1091); details: higher = more signal, called active from +8 up or from −8 down; also: test concentration not given here
# [15] = target: Torsin-1A-interacting protein 2 (Homo sapiens) (UniProt Q8NFQ8); assay: LULL1 binders on small-molecule microarray, primary screen, cell lysate, human LULL1 lysate, 635/667 nm fluorescence (AID 1092); details: hLULL1 lysate binding, 635 nm fluorescence, higher = more signal;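 also: probe is lysate of COS7 cells overexpressing human LULL1; score merges per-feature 667 nm fluorescence with signal-to-noise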
# Chain of Torsin-1A-interacting protein 2 (Homo sapiens) (Q8NFQ8 whole entry, looked up): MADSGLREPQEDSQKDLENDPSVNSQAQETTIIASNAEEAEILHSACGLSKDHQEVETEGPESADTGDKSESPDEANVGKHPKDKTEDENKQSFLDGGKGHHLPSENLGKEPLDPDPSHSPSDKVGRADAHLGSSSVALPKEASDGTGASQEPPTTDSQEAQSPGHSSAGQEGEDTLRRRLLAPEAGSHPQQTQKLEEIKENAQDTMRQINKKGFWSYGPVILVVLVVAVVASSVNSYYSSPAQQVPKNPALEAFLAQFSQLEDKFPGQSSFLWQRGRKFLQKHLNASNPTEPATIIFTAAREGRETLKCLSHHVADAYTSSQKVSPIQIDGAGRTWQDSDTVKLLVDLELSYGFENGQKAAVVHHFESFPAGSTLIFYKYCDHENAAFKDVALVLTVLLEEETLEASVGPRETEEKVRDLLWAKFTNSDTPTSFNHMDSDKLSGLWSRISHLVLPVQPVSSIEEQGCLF
# [16] = E. coli growth modulation, two-sided OD650, primary screen, E. coli filamentation project, strain DRC41, 24 h (AID 1093); details: OD650, 24 h, higher = more signal, called active from +8 up or from −8 down;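 also: MC1000 strain lacking acrAB efflux and sulA so SOS filamentation is blocked; test concentration not given here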
# [17] = small-molecule microarray binders of probe aLefty2, primary screen, biochemical, biotinylated probe, 635/667 nm fluorescence (AID 1094); details: higher = more signal;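 also: score merges spot fluorescence near 667 nm with spot signal-to-noise ratio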
# [18] = system: Noggin (protein binding on small-molecule microarray); assay: Noggin binders on small-molecule microarray, primary screen, biochemical, 635/667 nm fluorescence (AID 1095); details: 635 nm fluorescence, higher = more signal;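 also: score merges 667 nm feature fluorescence with signal to noise over triplicate slides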
# [19] = target: Neurogenic locus notch homolog protein 3 (Homo sapiens) (UniProt Q9UM47); assay: NOTCH3 binders on small-molecule microarray, primary screen, biochemical, 635/667 nm fluorescence (AID 1096); details: NOTCH3 binding, 635 nm fluorescence, higher = more signal
# [20] = small-molecule microarray binders of probe aEGFR, primary screen, biochemical, biotinylated probe, 635/667 nm fluorescence (AID 1097); details: higher = more signal;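 also: probe is a biotinylated anti-EGFR antibody binding compounds printed on slides; score combines fluorescence near 667 nm and signal to noise of each spot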
Compound,composite z-score [1],composite z-score [2],composite z-score [3],composite z-score [4],composite z-score [5],composite z-score [6],composite z-score [7],z-score [8],composite z-score [9],composite z-score [10],composite z-score [11],z-score [12],z-score [13],z-score [14],composite z-score [15],z-score [16],composite z-score [17],composite z-score [18],composite z-score [19],composite z-score [20]
Cc1c(NC(=O)/C(C#N)=C/C=C/c2ccc(N(C)C)cc2)c(=O)n(-c2ccccc2)n1C,-0.266,0.297,0.29,0.82,1.18,1.49,1.17,3.7 (inactive),0.512,0.409,1.55,-0.0755 (inactive),-0.544 (inactive),-0.299 (inactive),2.6,0.482 (inactive),0.647,0.586,0.739,0.118
COc1ccc(C(O)C2C=CC3C(=O)N(C)C(=O)C3N2N2CCCCC2)cc1 (stereo not given),-0.162,1.42,0.213,1,1.65,1.61,1.38,1.51 (inactive),0.201,-0.283,0.973,-0.186 (inactive),-0.275 (inactive),-0.0667 (inactive),2.83,-0.454 (inactive),0.311,0.158,0.871,0.0961
C=CC[C@]12N=C(c3ccc(OCCCO)cc3)O[C@H]1c1ccccc1N(C)C2=O,1.21,0.541,0.0563,0.21,0.0523,1.3,1.22,-1.14 (inactive),0.896,0.214,1.57,-0.167 (inactive),-4.1 (inactive),0.532 (inactive),2.78,-0.479 (inactive),0.28,0.798,0.725,0.0488
COc1cc2c(cc1O)C(C)N(Cc1cc3c(cc1Br)OCO3)CC2 (stereo not given),0.731,-0.192,-0.0951,0.0663,0.511,0.53,1.5,0.0288 (inactive),-0.175,0.0749,-0.285,0.406 (inactive),-10.1 (active),-1.35 (inactive),0.169,-0.471 (inactive),0,-1.03,-0.53,-0.0594
C=CC[C@@]1(C(=O)N2CCCCC2)N=C(c2ccc(OCCCO)cc2)O[C@@H]1c1ccccc1,1,0.651,0.0336,0.307,0.201,1.56,1.19,-1.21 (inactive),0.688,0.595,1.56,-2.83 (inactive),-5.65 (inactive),-1.18 (inactive),3.06,0.868 (inactive),0.361,1.14,0.5,0.0222
O=C1O[C@@H](c2ccccc2)[C@@H](c2ccccc2)N2[C@@H](c3ccccc3OCCO)[C@]3(C(=O)Nc4ccc(C#CC5=CCCCC5)cc43)[C@@H](C(=O)NC[C@H](O)c3ccccc3)[C@H]12,-0.595,2.06,0.0296,0.648,0.948,1.42,1.01,-0.279 (inactive),0.517,-0.0391,1.55,1.03 (inactive),0.112 (inactive),3.61 (inactive),2.38,1.38 (inactive),-0.273,0.988,1.11,-0.0371
C[n+]1ccc(CCCO)cc1,1.03,1.06,-0.044,0.0582,-1.21,-0.161,1.45,1.12 (inactive),-0.311,0.837,0.618,0.654 (inactive),-0.96 (inactive),0.316 (inactive),0.427,-2.1 (inactive),0.181,0.436,-0.13,0.0455
CN(C)CCCNC(=O)[C@@]1(c2ccc([N+](=O)[O-])cc2)CC(=O)N(CC23CC4CC(CC(C4)C2)C3)[C@@H]1c1ccc(CO)cc1,1.47,1.15,0.301,0.143,0.904,1.38,1.35,-2.36 (inactive),1.92,0.635,1.53,-22.2 (active),-20.2 (active),-4.03 (inactive),3.39,-0.279 (inactive),0.969,1.32,1.05,0.0529
COCCOC(=O)N1C(=O)[C@@]2(c3cc(C#CC4=CCCCC4)ccc31)[C@H](c1ccc(O)cc1)N1[C@H](c3ccccc3)[C@H](c3ccccc3)OC(=O)[C@H]1[C@@H]2C(=O)Nc1nc2ccccc2s1,-0.177,0.441,0.0323,0.969,1.24,0.896,1.23,1.53 (inactive),1.06,0.0972,1.54,0.724 (inactive),0.0687 (inactive),0.801 (inactive),3.5,-0.249 (inactive),-0.141,0.824,1.04,0.178
COc1ccc(C(O)C2C=CC3C(=O)N(Cc4ccccc4)C(=O)C3N2n2cnnc2)c2ccccc12 (stereo not given),0.487,1.07,-0.0876,-0.522,-0.782,1.81,1.32,0.422 (inactive),0.623,-0.162,1.17,-0.346 (inactive),0.0768 (inactive),-0.282 (inactive),2.81,-0.671 (inactive),-0.238,-0.641,0.556,-0.175
COCC(=C=CC[C@H](O)c1cccc(OCCO)c1)C[C@H](O)c1ccccn1,-0.203,-0.3,-0.135,0.18,-0.542,1.24,1.44,0.0158 (inactive),0.395,-0.0618,1.02,0.941 (inactive),0.44 (inactive),0.371 (inactive),1.88,0.559 (inactive),-0.166,0.704,0.0673,0.0149
C=C(/C(=C/C[C@@H](OC(=O)c1ccncc1)c1ccccc1OCCO)c1cc(C(=O)OC)ccc1OC)C(C)C,-0.259,0.584,-0.0352,0.533,0.311,0.878,1.1,-1.31 (inactive),0.586,0.0854,1.56,0.381 (inactive),-0.633 (inactive),-0.338 (inactive),3.07,0.616 (inactive),-0.0155,0.88,1.01,-0.0353
C[C@H]1C2=C3C(CC[C@H]4C(OCc5ccc(F)cc5C(F)(F)F)OC[C@](C)([C@@H]34)N(C(=O)OC(C)(C)C)C2)C(CO)C1CO (stereo not given in full),0.0721,-0.249,0.0506,-0.0807,1.57,1.76,0.572,0.133 (inactive),1.72,0.2,0.889,0.24 (inactive),-3.71 (inactive),0.0345 (inactive),3.04,-1.5 (inactive),0.606,-0.904,1.05,0.0149
CCOC(=CC(=O)OC)CC(O)c1cccc(Cl)c1 (stereo not given),0.201,0.071,-0.0504,-0.157,-0.124,1.43,1.37,-3.65 (inactive),-0.595,-0.303,1.39,-4.05 (inactive),-7.01 (inactive),-1.53 (inactive),2.4,0.341 (inactive),-0.125,-0.673,0.27,-0.128
CC[C@H]1C2=C3C(CC[C@H]4C(OCc5ccc(F)cc5C(F)(F)F)OC[C@](C)([C@@H]34)N(C(=O)OC(C)(C)C)C2)C2COC(=O)OCC21 (stereo not given in full),0.0488,-0.377,0.0246,0.112,1.25,1.47,0.874,1.82 (inactive),1.73,-0.0047,0.254,0.416 (inactive),1.13 (inactive),0.896 (inactive),3.34,-1.81 (inactive),0.375,-0.581,1.1,-0.117
CC=CC(O)C1C=CC2C(=O)N(C)C(=O)C2N1N1CCCCC1 (stereo not given),-0.0771,0.326,-0.0231,0.862,1.45,1.85,1.26,1.89 (inactive),0.697,-0.305,1.34,-0.322 (inactive),1.01 (inactive),-0.207 (inactive),3.52,-1.53 (inactive),0.0974,0.605,1.09,-0.115
CC1CC/C=C\[C@H]2OC34C=CCN(CCN5CCOCC5)C(=O)[C@H]3N(CCO)C(=O)[C@@H]4C2C(=O)O1 (stereo not given in full),0.507,-0.342,0.013,-0.105,-0.807,-0.917,-0.376,-0.322 (inactive),-0.421,-0.4,-0.623,-0.962 (inactive),0.0701 (inactive),0.005 (inactive),-0.144,1.25 (inactive),-0.103,-0.982,-0.43,-0.196
COC(=O)Cn1c(C(=O)N2CCCC2)cc2c1C[C@H]1CN(C(=O)c3ccccc3)[C@@](Cc3ccc(F)cc3)(C(=O)OC)[C@@H]21,-0.366,0.281,-0.0329,0.0839,0.358,2,1.07,-0.566 (inactive),0.131,0.0845,-0.533,-1.98 (inactive),0.562 (inactive),-1.24 (inactive),2.03,0.782 (inactive),-0.0199,-0.405,-0.251,-0.363
C[C@@H]1ON(c2ccc(C(=O)OC(C)(C)C)cc2)[C@H](c2ccc(Br)cc2)[C@H]1C(=O)N1C(=O)OC[C@H]1Cc1ccccc1,-0.312,0.155,0.0333,0.552,1.52,1.05,1.11,0.002 (inactive),0.492,-0.0618,1.53,0.689 (inactive),0.716 (inactive),0.71 (inactive),2.22,0.425 (inactive),0.149,0.633,1.08,0.0338
O=C1NC(=O)C2C1C=CC(C(O)c1ccc3c(c1)OCO3)N2Nc1ccccn1 (stereo not given),-0.0049,0.0415,0.271,0.204,0.994,1.91,1.16,-0.653 (inactive),0.364,0.0274,0.227,-0.976 (inactive),1.02 (inactive),-0.939 (inactive),2.78,-0.541 (inactive),0.0787,0.233,0.552,-0.0999
